# Test results taken from ChEMBL document CHEMBL4513216, “Probing the Open Global Health Chemical Diversity Library for Multistage-Active Starting Points for Next-Generation Antimalarials” (ACS Infect Dis, 2020).
# Among all 68,000 compounds or so, about 2,700 (4%) showed an effect of 50% or more. The sample as a whole holds a higher share of strong results than the screen did.
# Test system: Plasmodium berghei
# Assay: Screen against P. berghei liver stage (PbLuc), transformed with Luciferase, at 2uM
# Format: functional, HepG2
# Conditions: tested at 2 uM
row,Structure (SMILES),INHIBITION
1,Clc1cccc(N[C@H]2CCCN[C@H]2Cc2ccccc2)c1,-34.37%
2,CN1CCN(C(=O)c2cc3sccc3n2Cc2ccccc2F)CC1,-10.78%
3,O=C(NCCCN1CCN(c2ncccn2)CC1)Nc1ccccn1,7.62%
4,NC(=O)CCn1cc(CNCCCc2csc(N)n2)c2ccccc21,37.15%
5,c1cc(CN2CCCN(c3ccc4cc[nH]c4n3)CC2)ccn1,45.82%
6,CC(C)c1nccn1C(C)C(=O)NC1Cc2ccccc2C1 (configuration not stated),51.72%
7,CC(C)CNC(=O)c1ccc2c(=O)n(-c3ccccc3)cnc2c1,43.75%
8,COCC(=O)N1C[C@H]2CNC[C@@]2(C(=O)NCc2c(C)noc2C)C1,1.8%
9,O=C(C1CCC1)N1CCCC(c2ccnc(Nc3cnccn3)n2)C1 (configuration not stated),57.82%
10,Cc1cc2n(n1)CC(CNCc1cc(C)on1)CN2 (configuration not stated),57%
11,CCOC(=O)NCC(=O)Nc1nc2ccccc2n1C(C)(C)C,30.23%
12,COc1ccc(CNC(=O)NCCc2csc(C)n2)cn1,-33.61%
13,N#Cc1cccc(C(=O)NC2CCc3c(ccc(=O)n3CC3CC3)C2)c1 (configuration not stated),-7.45%
14,COc1ccc(CCN(C)C(=O)CN2C(=O)OC[C@@H]2C(C)C)cc1OC,-4.77%
15,O=C(c1ccc(NC2CC2)nc1)N1CCCC(n2cccn2)C1 (configuration not stated),54.85%
16,COCCNC(=O)Cn1c(C)cc2nc(SC)n(CC(C)C)c(=O)c21,-24.15%
17,CC(Cc1cn(CCc2nnn[nH]2)nn1)c1ccccc1 (configuration not stated),29.41%
18,Cc1ccc(-c2noc([C@@H]3C[C@H](NC(=O)CC(C)(C)C)CN3C)n2)cc1,29.3%
19,NC(=O)c1sc2ccccc2c1C1CCN(S(=O)(=O)N2CCOCC2)C1 (configuration not stated),-18.15%
20,CC(C)(O)c1cc(CC2(NCC3CCCCC3)COC2)no1,-24.31%
21,Cc1nc(C)n(CC2CCCCN2CC(=O)Nc2cc(C)on2)n1 (configuration not stated),64.16%
22,COC(=O)CNC(=O)c1ccn(-c2ccc(Cl)c(Cl)c2)n1,-14.28%
23,C=c1ccoc1=C1NN=C(CNCCn2cc(C)cn2)O1,32.63%
24,O=C(CC1CC1)N1CCC2(CC1)C(=O)NCCN2Cc1ccccc1,52.36%
25,COc1ccc2c(=O)ccn(CC(=O)O)c2c1,16.54%
26,O=C(NCc1ccccc1)NCC1CCN(Cc2ccsc2)CC1,51%

row,Structure (SMILES),INHIBITION
1,CC(c1ncc(-c2ccccc2)o1)N1CCN(C(=O)C(C)(C)C)CC1 (configuration not stated),-18.71%
2,CC(C)NC(=O)N1CCC(c2nnc3n2CCNC3)CC1,13.28%
3,O=C1CCC2(CCCN(C(=O)Cc3ccccn3)C2)N1 (configuration not stated),29.85%
4,FC(F)(F)CCc1ccnc(NCc2csc(N3CCOCC3)n2)n1,-17.11%
5,CCc1ccc(CCC(=O)N2CCOCC2c2ncon2)cc1 (configuration not stated),-45.23%
6,Cn1cc(CN2CCCC3(CCN(C(=O)c4cnccn4)C3)C2)cn1 (configuration not stated),-9.96%
7,Cc1ccc(CN(Cc2cc(C)no2)C2CC2)cc1,2.01%
8,Nc1nccnc1CC1CCCN(Cc2ccnc3ccccc23)C1 (configuration not stated),13.02%
9,c1cnc2c(c1)nc1n2[C@@H](CNCc2nccs2)COC1,-111.95%
10,O=C(CCn1cccn1)N1C[C@H]2CC[C@@H](C1)N(Cc1ccccn1)C2=O,-19.54%
11,Cn1cc(CN2CCC3(CC2)CN(c2cccnc2)C(=O)CO3)cn1,-56.25%
12,Cc1cc2c(N3CCC(N(C)CCc4cnn(C)c4)CC3)ncnc2s1,-15.4%
13,CCn1nc(C)c(CCNC(=O)C2CCCN(C(=O)N(C)C)C2)c1C (configuration not stated),-17.7%
14,CC1CCN(CCCNS(=O)(=O)c2cc(F)cc(F)c2)CC1,14.52%
15,CCOC(=O)C1CCN(C(=O)CN2CCCC2c2ccccc2C)CC1 (configuration not stated),-16.19%
16,O=C(NC[C@]12COC[C@H]1CN(Cc1ccncc1)C2)c1ccco1,-5.65%
17,O=C1NCCCCC1NC(=O)C1(c2ccccc2)CCOCC1 (configuration not stated),-20.35%
18,O=C(c1ccco1)N1CCC2(CCC(=O)N2Cc2ccccc2)CC1,21.06%
19,O=C(CSc1ccccn1)N1CCN(CCO)[C@@H]2CS(=O)(=O)C[C@@H]21,67.28%
20,CC(C)Oc1ncc(C(=O)N2CCC(CC(N)=O)CC2)cc1Cl,64.9%
21,CNC1CCN(C2CCN(c3ccc(-c4ccco4)cc3)CC2)CC1,7.67%
22,CC(C)c1[nH]c2ncccc2c1CN1CCOCC1,68.53%
23,Cc1nn(C2CCCCC2)c2nc(C(C)(C)CN3CCOCC3)[nH]c12,48.54%
24,CCN(CC)C1CCN(C(=O)c2cc(-n3cccn3)ccc2Cl)CC1,-16.01%
25,CCOc1ccccc1C(CC(=O)Nc1ncc(C)s1)NC(C)=O (configuration not stated),-32.89%
26,COCCOc1ncccc1C(=O)N1CCCCC1c1nccs1 (configuration not stated),-10.05%
